Screens: PubChem, Broad Institute
The list is not random: actives were taken first. Their share in the collection is about 0.46%.
ERp5 block – blocks human ERp5 reductase activity on insulin | Q15084 | 0.05% of 350,000 active | AID 651711 | inhibition, % at 9.99 µM | ERp5 insulin aggregation, absorbance 650 nm, 90 min;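 active = mean replicate inhibition above about 25%, with every replicate also reaching it, limit read from the data, passing the limit was not always enough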
Target sequence (Q15084 whole entry, looked up): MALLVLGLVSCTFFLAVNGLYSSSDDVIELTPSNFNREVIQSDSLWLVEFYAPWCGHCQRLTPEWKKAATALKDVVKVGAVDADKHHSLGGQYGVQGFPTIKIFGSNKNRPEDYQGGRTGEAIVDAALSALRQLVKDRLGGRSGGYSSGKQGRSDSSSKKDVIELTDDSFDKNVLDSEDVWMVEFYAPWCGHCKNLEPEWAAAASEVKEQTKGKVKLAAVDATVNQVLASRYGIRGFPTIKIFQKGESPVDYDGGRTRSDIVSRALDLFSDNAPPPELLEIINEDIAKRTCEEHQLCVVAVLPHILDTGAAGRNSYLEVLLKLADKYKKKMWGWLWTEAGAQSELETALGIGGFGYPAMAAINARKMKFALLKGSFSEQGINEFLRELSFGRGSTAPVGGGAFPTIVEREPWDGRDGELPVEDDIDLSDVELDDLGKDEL
ERAP1 HTS inh – ERAP1 (human) enzyme inhibition; Q9NZ08; AID 652197; recombinant ERAP1, Leu-AMC fluorescence, 60 min; inhibition, % at 10.7 µM; 0.15% of 340,000 active;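 active = mean replicate inhibition of at least 30%, or all replicates individually reaching that 30% level; inactive = mean below 30% and not every replicate reaching it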;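 also: 0% = neutral control wells and 100% = L-leucinethiol positive control wells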
PglD inh – PglD (C. jejuni) enzyme inhibition. purified PglD enzyme, DTNB colorimetric CoA detection. inhibition, % at 12.5 µM. 0.098% of 360,000 active; in the data active = inhibition above about 16%, passing the limit was not always enough
CaV13 FRET inh – Primary screen for inhibitors of IQ motif and Ca2+-dependent inactivation inhibitor domain binding in CACNA1D, Förster resonance energy transfer in living cells, … | HEK cells, CFP/YFP FRET ICDI-IQ, plate reader, 10 min; percent FRET-ratio fall versus neutral wells | inhibition, % at 12.3 µM | 0.098% of 340,000 active;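 active = mean replicate inhibition of at least 30% and at least 1% of replicates passing that level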;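 also: 0% = median of the neutral control wells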
PGC1a acetyl inh – modulators of PGC1a acetylation; U2OS PGC1a acetylation, AlphaScreen anti-acetyl-lysine; with virally co-expressed GCN5 acetyltransferase; inhibition, % at 15.6 µM; 0.17% of 350,000 active;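 active = every replicate shows inhibition of at least 40%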;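 also: 0% = neutral control wells and 100% = positive control wells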
PDI inh – blocks human protein disulfide isomerase activity. 0.052% of 350,000 active. inhibition, % at 10 µM. PDI insulin aggregation turbidity, A650, 90 min;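 active = mean inhibition across replicates of 30% or more, whatever share of single replicates reach that level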
* = called active by the depositor; i = inactive; x = no result given; + = active, no number.

SMILES | ERp5 block | ERAP1 HTS inh | PglD inh | CaV13 FRET inh | PGC1a acetyl inh | PDI inh
C[C@@H]1CN([C@@H](C)CO)C(=O)c2cc(NC(=O)Nc3ccc4c(c3)OCO4)ccc2O[C@@H]1CN(C)Cc1ccc(C(=O)O)cc1 | 39* | 1 | -6 | x | 3 | x
C[C@H]1CN([C@@H](C)CO)C(=O)c2cc(NC(=O)Nc3ccc4c(c3)OCO4)ccc2O[C@@H]1CN(C)Cc1ccc(C(=O)O)cc1 | -4 | 0 | -1 | x | 2 | x
C[C@@H]1CN([C@H](C)CO)C(=O)c2cc(NC(=O)CCC(F)(F)F)ccc2O[C@@H](C)CCCCO[C@H]1CN(C)C(=O)Nc1ccc2c(c1)OCO2 | 1 | 3 | -3 | x | 0 | x
CC1CCN(S(=O)(=O)c2ccc(Oc3ccc([N+](=O)[O-])cc3)cc2)CC1 | x | x | x | -5 | 54* | 5
Cc1ccc(C(=O)Nc2cc(Cl)ccc2-n2cncn2)s1 | -4 | 4 | x | -4 | x | -6
CCN1/C(=C/c2ccc3cc(C)ccc3[n+]2CC)Sc2cc(C)c(C)cc21 | -1 | 33* | x | -6 | 27 | -4
CCOc1ccc(S(=O)(=O)N(C)c2ccc(OCC(=O)N3c4ccc(C)cc4C4CN(C)CCC43)cc2)cc1 (stereo not given) | 5 | 2 | -6 | -3 | 75* | 4
O=c1c2c([nH]c3ccccc13)CCCC2 | x | x | 1 | -6 | 3 | 16
COc1ccc(NC(=O)N(C)C[C@@H]2Oc3ccc(NS(=O)(=O)c4c(C)noc4C)cc3CC(=O)N([C@@H](C)CO)C[C@H]2C)cc1 | -4 | 0 | -1 | x | -4 | x
Cc1ncc(CO)c(/C=N/NC(=O)c2ccccc2Br)c1O | 6 | 54* | x | -4 | x | 4
CC(C)NC(=O)NCC[C@@H]1CC[C@H](NC(=O)CCN2CCCCC2)[C@H](CO)O1 | -1 | 0 | -3 | x | -3 | x
Cc1c(-n2cc(C(=O)c3cc(Br)ccc3O)cc(C#N)c2=O)c(=O)n(-c2ccccc2)n1C | x | x | 3 | -5 | 6 | 35*
Brc1ccc(N/N=C(/N=Nc2nn[nH]n2)c2ccccc2)cc1 | 4 | -3 | x | 2 | 97* | 6
C[C@H]1CN([C@@H](C)CO)C(=O)c2cc(NC(=O)Nc3ccc4c(c3)OCO4)ccc2O[C@@H]1CN(C)Cc1ccncc1 | -3 | 4 | 13 | x | 10 | x
Cc1ccc(C(=O)OCC(=O)Nc2c(C)nn(-c3ccccc3)c2C)c(O)c1 | -4 | 1 | 8 | 51* | -2 | 1
CS(=O)(=O)N1CCCC(C(=O)NCc2ccccn2)C1 (stereo not given) | 0 | -4 | 3 | -8 | 47* | 16
C[C@@H]1CCCCO[C@@H](CN(C)Cc2ccc(C(=O)Nc3ccccc3N)cc2)[C@@H](C)CN([C@H](C)CO)C(=O)c2cc(NS(=O)(=O)c3cccs3)ccc2O1 | 70* | 5 | x | x | 1 | x
COc1ccc2c3c(n(C)c2c1)[C@H](CO)N(C(=O)C1CCC1)CC31CCN(CC2CCCC2)CC1 | -4 | -1 | x | x | -7 | x
COc1ccc(OCC(=O)Nc2ccc(S(=O)(=O)Nc3cc(C)on3)cc2)cc1 | 1 | 1 | 0 | x | -1 | 0
COc1ccc(C(=O)/C(=C\c2ccco2)N2C=CC=CC2=C(C#N)C#N)cc1 | x | x | 5 | x | 71* | -11
OCC1OC(n2ccc3c(NO)ncnc32)C(O)C1O (stereo not given) | -2 | 1 | x | -6 | x | -5
CN(C)c1ccc(/C=C/c2ccc3c4ccccc4ccc3[n+]2-c2ccccc2)cc1 | 13 | -1 | 1 | 8 | 44* | -15
CCCN1CCN(C(=O)c2ccc(CS(=O)c3ccc(Br)cc3)o2)CC1 (stereo not given) | -10 | 6 | 6 | 35* | 7 | 5
Cc1ccc2nc3c(cc(C#N)c(=O)n3-c3nccs3)c(=O)n2c1 | x | x | 0 | 30 | 14 | 0
Cc1ccc(C(=O)NCCN2C3=NC[C@@H](Cc4ccccc4)N3C[C@H]2Cc2ccc(O)cc2)cc1Br | -1 | -13 | -2 | -5 | -1 | 1
S=C(NCC1CCCO1)N1CCN(Cc2ccccc2Cl)CC1 (stereo not given) | 1 | 4 | 0 | + | -2 | 3
CN(C)c1ncnc2c1ccn2C1OC(CO)C(O)C1O (stereo not given) | 1 | -1 | 13 | -7 | 52* | -1
